Rows were chosen to be rich in hits. Some 19% of all compounds tested hit in one or more screens of this group.
IL-1B inflam inh – inflammasome signaling inhibition, IL-1 beta readout | THP-1 LPS/ATP IL-1B secretion, AlphaLISA, 16 h; active compounds read low | activity change, % at 57.5 µM | 360,000 compounds, 4.7% hits; in the data active means activity change below about -50%; inconclusive means mostly about -30% to -49%
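THP-1 cells pretreated 1 hr with compounds (up to 57.5 uM final), then stimulated with LPS (250 ng/mL final) plus ATP (1.25 mM final); secreted IL-1B measured by AlphaLISA after 16 hr, decreased signal indicating inhibition.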
Giardia kill – Giardia lamblia killing; Giardia lamblia trophozoite viability; activity change, % at 7.66 µM, hits read low; 340,000 compounds, 0.15% hits; AID 540267; in the data active means activity change below about -80%; inconclusive means between about -30% and that limit;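 further: parasites exposed to compound for two days anaerobically before the ATP read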
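Trophozoite viability was measured as ATP-dependent luminescence, read 15-30 min after reagent addition. Before that, parasites at 100 cells/well were exposed to compounds for 48 h, anaerobically, at 37 deg C.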
TDP1 cell noCPT – qHTS for Inhibitors of human tyrosyl-DNA phosphodiesterase 1 (TDP1): qHTS in cells in absence of CPT; DT40 Tdp1-/- hTDP1 cells, no CPT, ATP luminescence, 48 h; Potency, µM (highest dose often 46.2 µM), for inactives: at the highest dose activity change, negative = growth inhibition, most hits filed as inhibitors; 420,000 compounds, 15% hits; AID 686978, 2013; further: potency means the concentration at half of the fitted maximal effect; nearly all actives have a fitted effect of over 55% in size
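Readout: luminescence from CellTiter-Glo after 30 min in the dark at RT. Cells: DT40 Tdp1-/- with stable hTDP1, 400/well. Exposure: compounds alone, ≥48 hr, 37 °C.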
ELG1 repair inh – blocks ELG1-dependent DNA repair in HEK293T cells; HEK293T ELG1-luciferase reporter, luminescence, 16 h; DNA damage induced by 5-fluorouridine; Potency, µM (series often up to 46.1 µM), for the others: top-dose activity change, negative = inhibition, usual class: inhibitors; 330,000 compounds, 2.3% hits; AID 504467; further: potency means the concentration at half of the fitted maximal effect; nearly all actives have a fitted effect of over 55% in size
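Cells (2,000 per well) received 5-fluorouridine plus test compound or DMSO and were incubated 16 hr at 37 °C, 5% CO2. Luciferase activity was read by luminescence 30 min after ONE-Glo addition; signal suppression marked inhibition of damage-induced ELG1 function.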
TDP1 cell CPT – growth inhibition of DT40 Tdp1-/-;hTDP1 cells with camptothecin (screen for TDP1 inhibitors). Potency, µM (top dose mostly 46.2 µM), for the others: at the top dose activity change, negative = growth inhibition, hits mostly inhibitors. 420,000 compounds, 12% hits. chicken DT40 Tdp1-/-;hTDP1 cells + 20 nM CPT, ATP luminescence, 48 h; further: potency means the concentration at half of the fitted maximal effect; nearly all actives have a fitted effect of over 55% in size
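Chicken DT40 Tdp1-/- cells complemented with human TDP1, 400 cells/well, exposed to compounds plus 20 nM camptothecin for at least 48 h at 37 C; viability read as ATP content by CellTiter-Glo luminescence.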
TDP1 inh – TDP1 (human) enzyme inhibition | recombinant TDP1, AlphaScreen DNA substrate cleavage | Potency, µM (highest dose often 130 µM), for the others: at the highest dose activity change, negative = inhibition, most hits filed as inhibitors | 350,000 compounds, 0.28% hits | Q9NUW8; further: potency means the concentration at half of the fitted maximal effect; nearly all actives have a fitted effect of over 40% in size
Target sequence (Q9NUW8 whole entry, looked up): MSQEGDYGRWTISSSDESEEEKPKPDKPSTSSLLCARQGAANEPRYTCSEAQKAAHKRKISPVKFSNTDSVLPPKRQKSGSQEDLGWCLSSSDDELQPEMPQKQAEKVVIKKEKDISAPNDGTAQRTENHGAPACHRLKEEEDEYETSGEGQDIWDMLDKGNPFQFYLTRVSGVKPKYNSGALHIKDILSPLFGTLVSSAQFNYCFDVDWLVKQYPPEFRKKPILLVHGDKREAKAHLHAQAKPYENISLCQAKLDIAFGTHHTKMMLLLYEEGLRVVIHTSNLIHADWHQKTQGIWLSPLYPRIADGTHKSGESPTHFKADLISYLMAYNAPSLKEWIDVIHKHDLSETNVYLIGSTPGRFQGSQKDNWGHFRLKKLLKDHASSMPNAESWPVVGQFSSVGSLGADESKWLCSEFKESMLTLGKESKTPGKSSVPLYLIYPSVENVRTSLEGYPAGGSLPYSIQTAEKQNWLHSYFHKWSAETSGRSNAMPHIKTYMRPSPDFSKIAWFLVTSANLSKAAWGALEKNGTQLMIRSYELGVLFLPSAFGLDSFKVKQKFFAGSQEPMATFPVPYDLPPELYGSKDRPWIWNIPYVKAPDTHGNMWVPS
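Recombinant human Tdp1 (E. coli-expressed, 1 nM final) preincubated with compounds 15 min at room temperature, then 5'-biotin/3'-phosphotyrosine-FITC DNA substrate (15 nM final) added for 5 min. AlphaScreen beads (10 ug/ml final) added 10 min; cleavage lowers signal.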
The depositor's hits bear a star; [ ] = another dose, or the depositor's remark. Unless noted, the call rests on the fitted dose curve; in most records, active means well fitted curve in the direction sought with a large enough effect; inconclusive means small, poorly fitted or top-dose-only effect, or another doubt; inactive means no such curve, though single readings can be large; an effect the other way counts as inactive or inconclusive. On the % scale 0 is the no-effect control and ±100 the full control effect.

How did C#CCNC(=O)C[C@@H]1C[C@@]2(C(=O)OCC)CCC=C2N(Cc2ccc(Cl)cc2Cl)C1=O do in these assays?
IL-1B inflam inh: 11; TDP1 cell noCPT: 23µM*; TDP1 cell CPT: inconclusive

Results for COc1ccc2cc(CO)n(C)c2c1 ?
IL-1B inflam inh: 27; Giardia kill: -21; TDP1 cell noCPT: inconclusive; ELG1 repair inh: 2%; TDP1 cell CPT: 8.2µM*; TDP1 inh: 4%

What do the screens show for `O=C(Nc1ccc(C2=NCCN2)cc1)c1ccc(C(=O)Nc2ccc(C3=NCCN3)cc2)c(Cl)c1`?
IL-1B inflam inh: 7; Giardia kill: 3; TDP1 cell noCPT: 5.2µM*; ELG1 repair inh: -11%; TDP1 cell CPT: 7.3µM*; TDP1 inh: 11%

Results for COC(=O)[C@@]1(Cc2ccc(F)cc2)[C@H]2c3cc(C(=O)N4CCCC4)n(CCCNc4ncc(C(F)(F)F)cc4Cl)c3C[C@H]2CN1C(=O)c1ccccc1 ?
IL-1B inflam inh: 0; Giardia kill: -4; TDP1 cell noCPT: 16µM*; ELG1 repair inh: inconclusive; TDP1 cell CPT: inconclusive; TDP1 inh: 13%

What do the screens show for `COc1ccc(C2=NOC(Cn3nc(-c4ccccc4)cc3C(=O)NCc3cccs3)C2)cc1` (stereo unspecified)?
IL-1B inflam inh: -1; Giardia kill: 13; TDP1 cell noCPT: 9.2µM*; ELG1 repair inh: 12µM*; TDP1 cell CPT: inconclusive; TDP1 inh: 1%

How did Nc1nc(N)c2c(ccc3nccc32)[nH]1 do in these assays?
IL-1B inflam inh: 17; Giardia kill: -12; TDP1 cell noCPT: 1µM*; ELG1 repair inh: -21%; TDP1 cell CPT: 1.8µM*; TDP1 inh: -8%

How did COc1ccc(C(=O)NC(=S)NC(C)C)cc1Br do in these assays?
IL-1B inflam inh: 0; Giardia kill: -11; TDP1 cell noCPT: inconclusive; ELG1 repair inh: 19%; TDP1 cell CPT: inconclusive; TDP1 inh: -2%

How did COc1cn(CC(=O)Nc2cc(C)ccc2C)c(CN2CCCCC2)cc1=O do in these assays?
TDP1 cell noCPT: -6%; TDP1 cell CPT: 0%; TDP1 inh: -4%

Results for O=C1CCC(=O)N1c1ccccc1-c1ccccc1 ?
IL-1B inflam inh: 6; Giardia kill: -10; TDP1 cell noCPT: 5%; ELG1 repair inh: 5%; TDP1 cell CPT: -4%; TDP1 inh: -1%

Results for COc1ccc(-n2nc(C(=O)NCCc3cccc(C)c3)c3c4ccccc4n(C)c3c2=O)cc1Cl ?
TDP1 cell noCPT: -7%; TDP1 cell CPT: -8%; TDP1 inh: 2%

Results for O=C(Nc1ccccc1N1CCOCC1)c1ccc([N+](=O)[O-])cc1 ?
IL-1B inflam inh: -8; Giardia kill: 11; TDP1 cell noCPT: -14%; ELG1 repair inh: -4%; TDP1 cell CPT: -24%; TDP1 inh: 2%

What do the screens show for `CCCOc1ccc(/C=C/c2[nH]c(=O)[nH]c(=O)c2[N+](=O)[O-])cc1OCC`?
IL-1B inflam inh: -5; Giardia kill: -21; TDP1 cell noCPT: 4%; ELG1 repair inh: -25%; TDP1 cell CPT: 27%

What do the screens show for `COCCN1C[C@@H](CO)O[C@@H](n2cnc3c(NC(C)C)ncnc32)C1`?
IL-1B inflam inh: 15; TDP1 cell noCPT: 2%; TDP1 cell CPT: 7%

What do the screens show for `O=c1c2c([N+](=O)[O-])cc([N+](=O)[O-])cc2sn1Cc1ccccc1`?
IL-1B inflam inh: -105*; Giardia kill: 21; TDP1 cell noCPT: 5.2µM*; ELG1 repair inh: 13%; TDP1 cell CPT: 5.2µM*

How did CCOC(=O)C1(CCOc2ccccc2)CCN(CCCn2cccn2)CC1 do in these assays?
IL-1B inflam inh: -12; Giardia kill: -2; TDP1 cell noCPT: inconclusive; ELG1 repair inh: -4%; TDP1 cell CPT: inconclusive

Results for COc1ccc(CNc2nc3ccccc3n2CCN2CCCCC2)cc1 ?
IL-1B inflam inh: inconclusive; Giardia kill: -30; TDP1 cell noCPT: 21µM*; ELG1 repair inh: inconclusive; TDP1 cell CPT: 18µM*; TDP1 inh: 3%

What do the screens show for `C[n+]1ccc(/C=C/c2ccc([N+](C)(C)C)cc2)c2ccccc21`?
TDP1 cell noCPT: 0.16µM*; TDP1 cell CPT: 0.14µM*
